# NPR2 activator: GC-B (human) receptor activation; 0.11% of 370,000 active; HEK293-GC-B cells, CNP EC30, cGMP TR-FRET; 0% at EC30 CNP, 100% saturating CNP; activation, % at 10 µM; P20594;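 active = activation at 10 µM reaching about 35% in either raw or pattern-adjusted values, limit read from the data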
# Target sequence (P20594 whole entry, looked up): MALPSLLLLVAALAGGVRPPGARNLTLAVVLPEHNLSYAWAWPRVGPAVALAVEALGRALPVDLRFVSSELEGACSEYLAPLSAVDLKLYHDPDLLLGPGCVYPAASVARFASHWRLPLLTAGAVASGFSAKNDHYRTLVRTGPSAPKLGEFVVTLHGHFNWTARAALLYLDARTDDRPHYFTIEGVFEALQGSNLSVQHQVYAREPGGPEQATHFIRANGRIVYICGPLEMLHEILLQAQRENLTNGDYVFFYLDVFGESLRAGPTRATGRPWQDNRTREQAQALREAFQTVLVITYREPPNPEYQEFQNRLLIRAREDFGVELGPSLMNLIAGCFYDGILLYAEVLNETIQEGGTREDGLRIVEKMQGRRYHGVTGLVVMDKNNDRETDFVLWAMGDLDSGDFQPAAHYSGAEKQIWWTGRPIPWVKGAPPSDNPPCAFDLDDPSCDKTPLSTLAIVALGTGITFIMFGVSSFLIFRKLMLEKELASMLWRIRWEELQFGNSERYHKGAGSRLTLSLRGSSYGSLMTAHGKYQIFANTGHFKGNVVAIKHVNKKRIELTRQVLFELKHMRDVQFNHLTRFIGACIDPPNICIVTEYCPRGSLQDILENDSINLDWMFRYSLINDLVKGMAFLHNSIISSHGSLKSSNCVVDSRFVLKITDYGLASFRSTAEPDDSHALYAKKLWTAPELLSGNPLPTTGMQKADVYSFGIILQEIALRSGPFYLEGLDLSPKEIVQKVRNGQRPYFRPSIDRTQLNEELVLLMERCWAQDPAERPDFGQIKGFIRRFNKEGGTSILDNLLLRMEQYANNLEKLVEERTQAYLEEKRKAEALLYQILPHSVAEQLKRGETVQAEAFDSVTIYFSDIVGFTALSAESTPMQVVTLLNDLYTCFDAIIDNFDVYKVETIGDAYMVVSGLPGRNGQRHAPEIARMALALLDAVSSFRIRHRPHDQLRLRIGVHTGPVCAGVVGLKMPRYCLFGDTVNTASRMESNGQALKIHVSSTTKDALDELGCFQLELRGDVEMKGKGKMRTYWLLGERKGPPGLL
# GC-A act: GC-A (human) enzyme activation; P16066; HEK293 GC-A cells, cGMP TR-FRET, EC30 ANP; 0% at EC30 ANP, 100% saturating ANP; activation, % at 10 µM; 0.14% of 370,000 active; in the data active = activation above about 40%
# aDG glyco up: alpha-DG glycosylation activation; Pro5-aDG cells, alpha-DG glycosylation AlphaScreen (IIH6); 0% Pro5, 100% B10-LARGE cell signal; activation, % at 10 µM; 0.22% of 360,000 active;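 active = activation of at least 8% versus controls, or a plate z-score of at least 8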;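 also: Pro5 are CHO cells carrying HIG-tagged alpha-DG that lacks glycosylation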
# FAS TE block: FAS thioesterase (human) inhibition; P49327; recombinant FAS-TE, OMFH fluorogenic substrate, fluorescence endpoint; inhibition, % at 15 µM; 0.67% of 360,000 active;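 active = compounds whose normalised, plate-corrected inhibition of enzyme fluorescence in the single-dose primary screen is 50% or more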;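 also: 0% = DMSO with enzyme and 100% = substrate without enzyme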
# FAS-TE inh conf: FAS thioesterase (human) inhibition, confirmation. shares compounds with FAS TE block. inhibition, % at 15 µM. 45% of 2,300 active. recombinant FAS-TE, OMFH fluorogenic substrate, fluorescence;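 active = compounds inhibiting the enzyme by at least 50% at 15 µM in any one of the replicates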;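 also: 0% = enzyme with DMSO only and 100% = wells lacking enzyme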
# Active calls of the source: *; / = no result given. In the library only some 1.1% were active in any assay of this set; here they are far more common.
SMILES,NPR2 activator,GC-A act,aDG glyco up,FAS TE block,FAS-TE inh conf
N#C/C(=C\c1cc([N+](=O)[O-])c(N2CCCCC2)cc1N1CCCCC1)c1nn(-c2ccccc2)c(N)c1C#N,3,-1,-1,57*,1
COc1ccc(C2CC(=O)C(c3ccc(C(F)(F)F)cc3)=CN2Cc2ccccc2)cc1 (stereo not drawn),4,-1,/,/,/
O=C(CN1CCN(S(=O)(=O)c2ccc(Cl)c(C(F)(F)F)c2)CC1)NC(=O)NC1CCCCC1,-2,-3,0,77*,20*
O=[N+]([O-])c1c(Nc2ccccc2O)cc(Cl)c2nonc12,42*,40,0,65*,53*
Cc1ccc(CNC(=O)O[C@H]2CC[C@@]34CCCN3C(=O)CCC[C@H]4C2)o1,0,-2,/,/,/
COc1cc(/C=N/n2c(-c3cc(-c4ccccc4)n[nH]3)n[nH]c2=S)ccc1OCc1ccccc1,-12,-4,/,/,/
CC1CCN(C(=O)COC(=O)c2cc([N+](=O)[O-])ccc2N2CCOCC2)CC1,2,2,0,71*,82*
Cn1c(=O)c2[nH]c(COc3ccc(C(C)(C)C)cc3)nc2n(C)c1=O,/,/,2,69*,70*
COc1cc(NC(=O)C2CCCN(S(=O)(=O)c3ccc(Br)s3)C2)cc(OC)c1 (stereo not drawn),-10,-7,/,/,/
CN1C(=O)CSc2ccc(NC(=O)N3CCN(c4ccccn4)CC3)cc21,-4,-1,0,4,/
CCNc1ccc(S(=O)(=O)NCCN(C)C)cc1[N+](=O)[O-],3,2,0,-5,/
Cc1nc(N2CCOCC2)nc(Oc2ccccc2)c1[N+](=O)[O-],-4,-1,1,52*,43
COc1ccc(S(=O)(=O)Oc2ccc3ccccc3c2)cc1,-3,2,0,29,/
O=C(/C=C/c1cccc([N+](=O)[O-])c1)NCCc1ccc(F)cc1,-1,0,1,52*,51*
COC(=O)[C@]12C[C@H](CC(=O)NCc3ccc(OC)c(OC)c3)C(=O)N(CCc3ccc(OC)c(OC)c3)C1=C[C@H](C(C)(C)C)O[C@@H]2C,2,3,/,/,/
CNS(=O)(=O)c1ccc2c(c1)C(=O)c1cc(S(=O)(=O)NC)ccc1CC2,4,-4,0,82*,91*
O=C(COC(=O)c1cc([N+](=O)[O-])ccc1N1CCCC1)Nc1ccccc1OC(F)F,24,14,0,56*,43*
O=C(Cc1ccccc1)Nc1ncnc2c1C(c1ccccc1)c1c(ccc3ccccc13)O2 (stereo not drawn),-14,-18,0,43,/
Cc1ccc(C)c(NC(=O)C2CCCN(S(=O)(=O)c3cccnc3)C2)c1 (stereo not drawn),0,2,0,-2,/
COC(=O)[C@]12C[C@H](CC(=O)N3CCCCC3)C(=O)N(Cc3ccco3)C1=C[C@H](C(C)(C)C)O[C@@H]2C,-14,-15,/,/,/
CCOC1=C2CN(S(=O)(=O)c3ccc(C)cc3)[C@@H](c3ccccc3)C[C@H]2[C@H]2C(=O)N(c3ccccc3)C(=O)[C@H]2C1,1,-1,0,69*,9
COc1ccc(N2C(=O)C3C4c5ccccc5C(C=Nc5ccc(C)cc5C)(c5ccccc54)C3C2=O)cc1 (stereo not drawn),2,-4,0,56*,0
CCOc1ccc(NC(=O)COC(=O)c2cc([N+](=O)[O-])ccc2N2CCOCC2)cc1,-2,1,0,61*,39
COc1ccc(NC(=S)N2CCN(c3ccc4c(c3)C3CCN(C(=O)OCc5ccccc5)C4C3)CC2)c(OC)c1 (stereo not drawn),-1,4,0,57*,11
Cc1cccc(N2CCN(S(=O)(=O)c3ccc4c(c3)CC(C)N4C(=O)C3CC3)CC2)c1C (stereo not drawn),2,-1,0,65*,14
SMILES,NPR2 activator,GC-A act,aDG glyco up,FAS TE block,FAS-TE inh conf
C#CCN(C[C@H]1[C@H](OC(=O)Nc2c(C)noc2C)[C@H](OC(=O)Nc2c(C)noc2C)C[C@H]2C(=O)N(c3ccccc3)C(=O)[C@@H]12)S(=O)(=O)c1ccc(C)cc1,-2,3,0,2,/
O=C(OCc1ccccc1)N1CCC2CC1c1ccc(Cl)cc12 (stereo not drawn),-1,1,1,24,/
CCOc1ccc2nc(Cl)c(C3CC(c4ccco4)=NN3S(=O)(=O)c3ccccc3)cc2c1 (stereo not drawn),1,-2,0,53*,24
O=C(OCCN1CCCC12CCC(c1ccccc1)CC2)c1ccccc1 (stereo not drawn),3,-4,/,/,/
Cc1ccccc1COC(=O)c1cc([N+](=O)[O-])ccc1N1CCOCC1,-4,2,0,36,/
COc1ccc2c(Cl)c(-c3nnc(SCC(N)=O)n3C)sc2c1,-4,6,1,-8,/
COCCN(Cc1ccc(C)cc1)C(=O)[C@@H](Cc1ccccc1)NC(=O)[C@H]1O[C@@H](n2ccc(=O)[nH]c2=O)[C@H](O)[C@@H]1O,4,3,/,/,/
COc1ccc([N+](=O)[O-])cc1NC(=O)c1ccc(CN(c2ccc(C)c(C)c2)S(C)(=O)=O)cc1,-1,1,0,68*,34
CN(C)S(=O)(=O)c1ccc(N2CCCC2)c(C(=O)Nc2nc(-c3cc(F)ccc3F)cs2)c1,11,9,0,13,/
CCOc1ccc2ncc(S(=O)(=O)c3ccccc3)c(N3CCC4(CC3)OCCO4)c2c1,-1,-6,/,/,/
COc1ccc([N+](=O)[O-])cc1NC(=O)Nc1ccccc1,0,0,0,58*,62*
Cc1ccc(NC(=O)C(OC(=O)c2ccc(C=O)cc2)c2ccccc2)cc1Cl (stereo not drawn),/,/,0,50*,11
CCCC12CN(C(=O)c3ccc([N+](=O)[O-])cc3)CC(C)(CN(C(=O)c3ccc([N+](=O)[O-])cc3)C1)C2=O,2,4,0,55*,62*
COc1cc(NC(=O)c2cc3nc(-c4ccccc4)cc(-c4ccccc4)n3n2)cc(OC)c1OC,4,4,0,52*,6
COC(=O)[C@]12C[C@H](CC(=O)N3CCOCC3)C(=O)N(CCC3=CCCCC3)C1=C[C@H](C(C)C)O[C@@H]2C1CC1,1,-3,/,/,/
C=CCn1c(/N=C/c2ccc(N(C)C)cc2)nc2ccccc21,-4,-1,0,-3,/
Cc1ccc(Cn2c(SCC(=O)N3CC(=O)Nc4ccccc43)nc3ccccc3c2=O)cc1,2,0,0,53*,23
CC(C)(C)OC(=O)CNC(=O)c1[nH]cnc1C(=O)N[C@@H](CCCCNC(=O)OC(C)(C)C)C(=O)OC(C)(C)C,7,6,0,87*,92*
C=CCn1c2ccccc2c2nnc(SCC(N)=O)nc21,0,2,0,-4,/
COc1cc(OC)c(C2=NOC(C(=O)NCc3ccc4c(c3)OCO4)C2)cc1Cl (stereo not drawn),-8,-6,0,60*,24
CN(C)/C=C1\C(=O)ON=C1c1ccccc1,-2,0,0,-8,/
C[C@H]1[C@H](NCc2cccnc2)CC[C@@]23CCCN2C(=O)CCC[C@@H]13,-1,6,/,/,/
CC(NC(=O)C(C(=O)c1cccc([N+](=O)[O-])c1)n1cc(Cl)ccc1=O)c1ccccc1 (stereo not drawn),1,4,0,59*,65*

# Assay outcomes as filed in PubChem.
